Assay outcomes: PubChem BioAssay, National Center for Advancing Translational Sciences (NCATS)
Sampled rows, rich in hits. Any-hit rate of the full collection: about 12%.
Sm TGR block: qHTS Assay for the Inhibitors of Schistosoma Mansoni Peroxiredoxins; Schistosoma mansoni thioredoxin glutathione reductase (TGR), Q962Y6; purified TGR, DTNB reduction, TNB absorbance 405 nm; Potency, µM (top dose mostly 114 µM), inactives show at the top dose activity change, negative = inhibition, hits mostly inhibitors; 360,000 compounds, 3% hits; AID 485364, 2010; further: on the % scale 0 is the no-effect control and ±100 the full control effect; nearly all actives have a fitted effect of over 60% in size
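TGR 20 nM + NADPH 100 uM (dispensed conc.), cpd preinc 15 min RT; start with NADPH (500 uM addition) then DTNB (15 mM addition). Kinetic TNB absorbance, 405 nm filter. Four-parameter Hill fit across titration.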
SARS PLpro yeast: qHTS of Yeast-based Assay for SARS-CoV PLP; S. cerevisiae expressing SARS-CoV PLpro, growth rescue; Potency, µM (doses to about 32.9 µM), without a hit: top-dose activity, positive = growth rescue, most hits filed as activators; 330,000 compounds, 0.19% hits; AID 485353, 2010; calls by dose curve; further: 0% is about no effect; nearly all actives have a fitted effect of over 55% in size
Pf growth 96h: Primary qHTS for delayed death inhibitors of the malarial parasite plastid, 96 hour incubation | Potency, µM (highest dose often 28.7 µM), without a hit: at the top dose activity change, negative = inhibition, actives largely listed as inhibitors | P. falciparum luciferase reporter growth, 96 h | 320,000 compounds, 6.9% hits; further: on the % scale 0 is the no-effect control and ±100 the full control effect
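Readout is luminescence from an integrated firefly luciferase in P. falciparum. Red cells, 2% hematocrit and 0.05% parasitemia final, were cultured with compound through two parasite generations (96 hours) at 37 C, 5% CO2.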
Pf growth 48h: Primary qHTS for delayed death inhibitors of the malarial parasite plastid, 48 hour incubation; Potency, µM (titrated, usually from 28.7 µM), without a hit: at the highest dose activity change, negative = inhibition, hits mostly inhibitors; 310,000 compounds, 5.9% hits; P. falciparum luciferase growth in erythrocytes, 48 h; further: on the % scale 0 is the no-effect control and ±100 the full control effect
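Parasite viability was followed by luminescence of a genomically integrated firefly luciferase. Cultures held 0.1% parasitemia at 2% hematocrit (final), incubated under 5% CO2 at 37 C.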
* hit, by the source's call; ? = inconclusive; . = no result shown. Unless noted, the call rests on the fitted dose curve; in most records, active means well fitted curve in the direction sought with a large enough effect; inconclusive means small, poorly fitted or top-dose-only effect, or another doubt; inactive means no such curve, though single readings can be large; an effect the other way counts as inactive or inconclusive. Potency means the concentration at half of the fitted maximal effect.

SMILES | Sm TGR block | SARS PLpro yeast | Pf growth 96h | Pf growth 48h
COC(=O)c1cc2oc3ccccc3c2n1CC(=O)Nc1cc(OC)cc(OC)c1 | 9.6% | . | . | .
CCN(C(=O)c1cnc(NC(C)C)cc1C(F)(F)F)c1ccc(Cl)cc1Cl | 15.1% | -2.9% | 11.7µM* | 2.94µM*
Cc1ccc(S(=O)(=O)NCC2CCCO2)cc1 (configuration not stated) | 2.7% | 1.3% | 307.1% | 0.0%
CCOC(=O)N1CCN(c2nc(-c3ccccc3)c3ccccc3n2)CC1 | -1.9% | -1.3% | ? | 10.4µM*
O=C(CN1CCN(S(=O)(=O)c2ccccc2)CC1)Nc1ccccc1Cl | -3.3% | -4.2% | -5.3% | 13.7%
Cc1noc(C)c1COc1ccc(C(=O)NCCc2ccc(F)cc2)cc1 | -17.3% | -0.3% | ? | ?
CCOC(=O)N1CCN(C(=O)c2ccc(Cn3c(=S)[nH]c4ccc(Br)cc4c3=O)cc2)CC1 | -3.4% | 1.0% | 3.7µM* | 11.7µM*
Cc1ccc(NC2CCCN(C(=O)c3cnsn3)C2)cc1C (configuration not stated) | 22.3% | 1.0% | 0.0% | 4.8%
Cc1cc(O)c2ccccc2c1O | . | . | 8.49µM* | -29.5%
CC(C)C(c1nnnn1Cc1ccco1)N1CCN(C2CCCC2)CC1 (configuration not stated) | 3.8% | 1.3% | 1.0% | 9.0%
CCc1nc2c(c(=O)c3ccccc3n2C)c(=O)n1-c1ccc(F)cc1 | 7.0% | -22.4% | ? | 27.9%
O=C(Nc1ccccc1OC(F)F)c1cccc(S(=O)(=O)N2CCCC2)c1 | -13.0% | 5.2% | ? | -18.4%
Cc1cccc(N2CCN(CCCNC(=O)Cn3ncc4c([nH]c5ccccc54)c3=O)CC2C)c1 (configuration not stated) | 1.7% | . | . | .
CC(C)NC(=O)C(=O)Nc1cc2c3c(c1)C(C)C(=O)N3CCC2 (configuration not stated) | 5.6% | 0.7% | 36.2% | 6.5%
N#CCN(N=Nc1ccccc1)c1ccccc1 | 4.8% | 6.7% | -0.4% | 10.4µM*
Cc1ccc(C)c(NC(=S)N2CCN(S(C)(=O)=O)CC2)c1 | 3.1% | -1.1% | 20.3% | 6.1%
O=C(Cc1cccc2ccccc12)N/N=C/c1ccc(OC(=O)/C=C/c2ccco2)cc1 | ? | -1.8% | ? | 11.7µM*
CSCC[C@H](NC(=O)Nc1cccc(Br)c1)C(=O)O | 16.6% | 0.7% | 43.2% | 39.6%
O=S(=O)(c1ccccc1)c1cnc(-c2ccccc2)nc1N1CCCC1 | -2.7% | -1.8% | -16.0% | 12.8%
CC(=O)OCC1(C)CN(c2ccccc2)N(C(C)=O)C1=O (configuration not stated) | 0.0% | 0.3% | -2.4% | 10.5%
CCC1Nc2ncnc(N3CCN(c4ccccc4)CC3)c2N(Cc2ccc(Br)cc2)C1=O (configuration not stated) | -28.2% | -0.3% | ? | 11.7µM*
CCOC(=O)c1c(-c2ccccc2)csc1NC(=O)CSc1nncs1 | 7.2% | -36.5% | ? | 9.28µM*
COc1ccc(-c2cc(C(=O)N3CCN(S(=O)(=O)c4ccccc4)CC3)[nH]n2)cc1 | -11.3% | 4.6% | 55.3% | ?
Cc1cc(NC(=O)c2cccc(S(=O)(=O)N(C)C)c2)n(-c2ccccn2)n1 | 10.7% | -2.2% | 4.65µM* | .
O=C(NCC(c1ccco1)S(=O)(=O)c1cccs1)c1ccccc1F (configuration not stated) | 11.2µM* | . | . | .
COc1ccc(N(CC(=O)N2CCN(c3ccccc3F)CC2)S(=O)(=O)c2c(C)noc2C)cc1 | -1.4% | -3.0% | 5.86µM* | -14.4%
Cc1ccc(OCC(=O)Nc2ccc(S(=O)(=O)Nc3ncccn3)cc2)c(C(C)(C)C)c1 | -0.5% | . | . | .
Cc1ccccc1C(=O)N1CCC(C(=O)Nc2cccc(S(=O)(=O)N3CCCCC3)c2)CC1 | -2.7% | -2.0% | ? | 14.7µM*
CCC(NC(=O)Nc1nnc(C(F)(F)F)s1)(C(F)(F)F)C(F)(F)F | -18.9% | -38.7% | -43.7% | 1.65µM*
CCOC(=O)C1CCCN(C(=O)c2ccccc2Oc2ccccc2)C1 (configuration not stated) | -10.8% | -2.5% | 1.31µM* | -16.6%
